Compound activity deposited in PubChem by National Center for Advancing Translational Sciences (NCATS).
Hits are enriched below; roughly 18% of the tested compounds scored in any of these assays.
TDP1 cell CPT: DT40-hTDP1 cell growth loss with CPT; chicken DT40 Tdp1-/-;hTDP1 cells + 20 nM CPT, ATP luminescence, 48 h; Potency, µM (titrated, usually from 46.2 µM), without a hit: at the highest dose activity change, negative = growth inhibition, usual class: inhibitors; 420,000 tested, 12% active; AID 686979; note: potency is the fitted concentration of half-maximal effect; nearly all actives have a fitted effect of over 55% in size
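Chicken DT40 Tdp1-/- cells stably complemented with human TDP1 were seeded at 400 cells/well in medium containing 20 nM camptothecin, exposed to pin-transferred compounds, and grown at 37 °C for at least 48 hr. Viability was read as ATP luminescence.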
TDP1 cell noCPT: qHTS for Inhibitors of human tyrosyl-DNA phosphodiesterase 1 (TDP1): qHTS in cells in absence of CPT; DT40 Tdp1-/- hTDP1 cells, no CPT, ATP luminescence, 48 h; Potency, µM (highest dose often 46.2 µM), for inactives: at the highest dose activity change, negative = growth inhibition, actives largely listed as inhibitors; 420,000 tested, 15% active; AID 686978, 2013; note: potency is the fitted concentration of half-maximal effect; nearly all actives have a fitted effect of over 55% in size
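Stably hTDP1-transfected Tdp1-null chicken DT40 cells were treated with library compounds minus camptothecin and grown for at least 48 hr at 37 °C, after which cellular ATP was quantified by luminescence.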
Gal4-VP16 FLuc: inhibits Gal4-VP16 luciferase reporter, ROR gamma counter-screen | Drosophila S2 Gal4-VP16 UAS-luciferase, luminescence, 20 h | Potency, µM (doses to about 53.6 µM), for the others: at the highest dose activity, negative = inhibition, hits mostly inhibitors | 310,000 tested, 3.5% active;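 note: Gal4-VP16 expression switched on by copper sulfate through the metallothionein promoter; potency is the fitted concentration of half-maximal effect; nearly all actives have a fitted effect of over 50% in size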
LDHA inh: LDHA (human) enzyme inhibition. AID 1347041. 480,000 tested, 0.15% active. purified LDHA, NADH/diaphorase-resazurin fluorescence; hits give low values. activity change, % (values are at about 110 or 230 µM); in the data active = activity change below about -30%; inconclusive = mostly about -25% to -30%;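 note: plate controls were DMSO wells for no effect and wells without enzyme for full effect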
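Human LDH5 (2 nM) was incubated with 0.06 mM NADH and 0.2 mM pyruvate for 5 min at room temperature in Tris pH 7.4. Remaining NADH was coupled through diaphorase/resazurin, and resorufin fluorescence was read at 0 and 20 min.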
RORg inh: ROR gamma (mouse) transcription inhibition; Drosophila S2 Gal4-RORgamma UAS-luciferase reporter, 20 h; Potency, µM (highest dose often 53.6 µM), for the others: at the top dose activity change, negative = inhibition, usual class: inhibitors; 310,000 tested, 5.4% active; AID 2551; note: potency is the fitted concentration of half-maximal effect; nearly all actives have a fitted effect of over 60% in size
Target sequence (P51450 whole entry, looked up, the tested form may be a part): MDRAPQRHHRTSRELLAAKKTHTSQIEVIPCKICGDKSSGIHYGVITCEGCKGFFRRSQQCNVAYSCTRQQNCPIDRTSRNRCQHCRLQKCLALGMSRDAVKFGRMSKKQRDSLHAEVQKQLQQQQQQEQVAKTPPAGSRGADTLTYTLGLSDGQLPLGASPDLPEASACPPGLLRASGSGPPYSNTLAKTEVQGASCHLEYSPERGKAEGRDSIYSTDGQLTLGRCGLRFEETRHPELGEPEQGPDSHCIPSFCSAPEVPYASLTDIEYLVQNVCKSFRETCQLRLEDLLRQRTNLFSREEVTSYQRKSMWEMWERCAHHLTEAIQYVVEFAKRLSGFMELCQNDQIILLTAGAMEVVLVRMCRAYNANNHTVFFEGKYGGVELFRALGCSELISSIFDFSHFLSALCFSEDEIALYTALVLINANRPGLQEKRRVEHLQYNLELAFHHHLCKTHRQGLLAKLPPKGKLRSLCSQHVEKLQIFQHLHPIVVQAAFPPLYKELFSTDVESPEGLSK
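Luciferase reporter read in Schneider cells carrying Gal4-RORγ (mouse) and UAS-Photinus luciferase; cells given compound 1 h before 700 uM copper sulfate induction, then incubated 20 h at ambient temperature.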
IL-1B inflam inh: inflammasome signaling inhibition, IL-1 beta readout. THP-1 LPS/ATP IL-1B secretion, AlphaLISA, 16 h; hits give low values. 360,000 tested, 4.7% active. activity change, % at 57.5 µM; in the data active = activity change below about -50%; inconclusive = mostly about -30% to -49%
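THP-1 cells pretreated 1 hr with compounds (up to 57.5 uM final), then stimulated with LPS (250 ng/mL final) plus ATP (1.25 mM final); secreted IL-1B measured by AlphaLISA after 16 hr, decreased signal indicating inhibition.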
Active calls of the source: *. Unless noted, calls come from the whole dose curve; as a rule, active = well fitted curve in the direction sought with a large enough effect; inconclusive = small, poorly fitted or top-dose-only effect, or another doubt; inactive = no such curve, though single readings can be large; an effect the other way counts as inactive or inconclusive. Unless noted, % is set by controls: 0 for no effect and ±100 for the full control effect.

Screening Cc1cccc(-n2cnc3cc(C(=O)NCC4CCCO4)ccc32)c1 (stereo unspecified) returned TDP1 cell CPT 9.2µM*, TDP1 cell noCPT 7.3µM*, LDHA inh -2 and IL-1B inflam inh inconclusive.
`CC(C)(C)C(=N)N` gave LDHA inh 15.
`Cn1cc(C(=O)NC2CCN(Cc3noc(C(C)(C)C)n3)CC2)cn1` gave LDHA inh 0.
For CCCNC(=S)N1CCC(C(=O)c2ccc(OC)cc2)CC1 the results were TDP1 cell CPT -27%, TDP1 cell noCPT 21µM*, Gal4-VP16 FLuc 0%, LDHA inh -2, RORg inh 0% and IL-1B inflam inh -2.
For CCCCNc1ccc(C(CC(N)=O)NC(=O)c2cc(C)cc(C)c2)cc1[N+](=O)[O-] (stereo unspecified) the results were TDP1 cell CPT 1%, TDP1 cell noCPT -9%, Gal4-VP16 FLuc -9%, LDHA inh -1, RORg inh -3% and IL-1B inflam inh 43.
Screening COc1ccc(-c2csc(C)n2)cc1Br returned TDP1 cell CPT 11%, TDP1 cell noCPT -17%, Gal4-VP16 FLuc 0%, LDHA inh -3, RORg inh 29% and IL-1B inflam inh 0.
Screening Cc1ccc(-c2cn(-c3ccccc3)c(=S)[nH]2)cc1C returned TDP1 cell CPT inconclusive, TDP1 cell noCPT inconclusive, Gal4-VP16 FLuc inconclusive, LDHA inh -8, RORg inh inconclusive and IL-1B inflam inh -22.
CC(=O)N1N=C(c2cccc([N+](=O)[O-])c2)OC1c1ccc(Cl)cc1Cl (stereo unspecified) was read as TDP1 cell CPT -10%, TDP1 cell noCPT inconclusive, Gal4-VP16 FLuc -1%, LDHA inh 2, RORg inh 1% and IL-1B inflam inh -52*.
For CCOc1cc2c(cc1OCC)C(c1ccccc1)N(c1ccccc1)C(=O)C2 (stereo unspecified) the results were TDP1 cell CPT 16µM*, TDP1 cell noCPT 16µM*, Gal4-VP16 FLuc -2%, LDHA inh -3, RORg inh 25% and IL-1B inflam inh -18.
Cc1ccc(-n2nnnc2SCC(=O)N2CCN(CC(=O)N3CCCC3)CC2)cc1 was read as LDHA inh 4.
`CS(=O)c1ccccc1O` (stereo unspecified) gave TDP1 cell CPT 22%, TDP1 cell noCPT 17%, Gal4-VP16 FLuc -4%, LDHA inh -9, RORg inh 11µM* and IL-1B inflam inh 26.
For CN(CC(=O)N1c2ccccc2NC(=O)CC1C(F)(F)F)Cc1ccccc1Cl (stereo unspecified) the results were LDHA inh -1.
For COc1cccc(-c2ccc3c(c2)O[C@H](CN(C)C(=O)c2ccccc2F)[C@H](C)CN([C@H](C)CO)S3(=O)=O)c1 the results were TDP1 cell CPT inconclusive, TDP1 cell noCPT 21µM*, LDHA inh -12 and IL-1B inflam inh -29.
For Cc1ccc(C)c(C(=O)c2ccccc2C(=O)N(C)Cc2cccs2)c1 the results were LDHA inh 2.
Screening CS(=O)(=O)Nc1cccc(-c2cnc3ccccc3n2)c1 returned TDP1 cell CPT -6%, TDP1 cell noCPT 21µM*, Gal4-VP16 FLuc 1%, LDHA inh -4, RORg inh 2% and IL-1B inflam inh -14.
`CC1(C)CC(=O)C2=C(C1)OC(N)=C(C#N)C2c1c2ccccc2cc2ccccc12` (stereo unspecified) gave LDHA inh 21.
For CCOC(=O)C(=CNc1cc(C)ccc1-n1cccc1)C(=O)OCC the results were TDP1 cell CPT 18µM*, TDP1 cell noCPT 16µM*, Gal4-VP16 FLuc -2%, LDHA inh -2 and RORg inh 14%.
COc1ccccc1OCC(=O)N(Cc1nc(-c2ccc(Cl)cc2)no1)C(C)C was read as TDP1 cell CPT inconclusive, TDP1 cell noCPT 16µM*, Gal4-VP16 FLuc 10%, LDHA inh -2, RORg inh -11% and IL-1B inflam inh -26.
`COc1ccc(Nc2cc(C)nc(N3CCN(C(=O)Nc4ccc(F)cc4)CC3)n2)cc1` gave LDHA inh 10.
`O=c1c(-c2ccc(F)c(F)c2)nc2cncnc2n1Cc1ccc(F)cc1` gave TDP1 cell CPT 15µM*, TDP1 cell noCPT 16µM*, Gal4-VP16 FLuc inconclusive and RORg inh inconclusive.
